Screens (PubChem BioAssay)
In the library only some 4.1% were active in any assay of this set; here they are far more common.
AmpC inh no detg – blocks E. coli AmpC beta-lactamase in detergent-free assay. AmpC nitrocefin hydrolysis, absorbance 480 nm, 0.0001% Triton. Potency, µM (highest dose often 57.1 µM), without a hit: top-dose activity change, negative = inhibition, usual class: inhibitors. 330,000 tested, 0.52% active. AID 485341;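 further: plate controls were no compound for no effect and no enzyme for full effect; nearly all actives have a fitted effect of over 20% in size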
Target sequence (P00811 whole entry, looked up): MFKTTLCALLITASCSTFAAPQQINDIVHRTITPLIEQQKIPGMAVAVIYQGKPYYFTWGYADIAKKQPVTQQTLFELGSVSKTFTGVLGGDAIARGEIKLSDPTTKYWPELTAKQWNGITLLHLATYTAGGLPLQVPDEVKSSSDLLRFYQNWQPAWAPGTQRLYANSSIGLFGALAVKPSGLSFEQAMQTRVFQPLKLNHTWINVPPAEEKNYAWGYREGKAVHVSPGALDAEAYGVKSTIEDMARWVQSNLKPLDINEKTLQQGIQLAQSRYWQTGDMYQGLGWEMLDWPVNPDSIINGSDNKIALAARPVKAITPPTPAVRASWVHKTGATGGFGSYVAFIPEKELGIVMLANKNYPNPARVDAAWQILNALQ
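20 mM phosphate pH 7.0 + 0.01% (detergent screen) or 0.0001% Triton X-100; 5.3 nM AmpC reagent; cpd preinc 15 min RT; nitrocefin (800 uM stock) to start; A480 q20 s × 4 min; Activity was normalised to no-enzyme and no-compound control wells.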
AMA1 RON2 block – inhibitors of Plasmodium falciparum AMA1-RON2 interaction. AlphaScreen AMA1-biotinylated RON2 peptide binding. 360,000 tested, 0.2% active. Potency, µM (doses to about 58.2 µM), without a hit: at the top dose activity change, negative = inhibition, actives largely listed as inhibitors. AID 720542;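 further: 0% = vehicle wells and -100% = peptide control; nearly all actives have a fitted effect of over 45% in size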
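AMA1 (3D7) with his tag at 25 nM final met compounds first, then biotinylated RON2 peptide at 25 nM; detection used donor plus acceptor beads, 10 µg/mL apiece, read by AlphaScreen after 30 min at room temperature.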
FMDV antiviral – foot and mouth disease virus antiviral activity | Potency, µM (highest dose often 57.9 µM), inactives show at the highest dose activity change, negative = inhibition, actives largely listed as inhibitors | AID 1159524 | FMDV antiviral cell-based qHTS | 410,000 tested, 1.2% active; calls by dose curve; tested in HEK293T cells; further: read-out not given here; nearly all actives have a fitted effect of over 45% in size
AmpC detergent – blocks E. coli AmpC beta-lactamase in detergent assay; 370,000 tested, 0.041% active; AmpC hydrolysis of nitrocefin, absorbance 480 nm, 0.01% Triton; Potency, µM (titrated, usually from 114 µM), for the others: top-dose activity change, negative = inhibition, actives largely listed as inhibitors;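 further: 0% = no-compound wells and -100% = no-enzyme wells; nearly all actives have a fitted effect of over 25% in size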
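AmpC (5.3 nM in the dispensed reagent) in 20 mM phosphate pH 7.0 with 0.01% (detergent screen) or 0.0001% Triton X-100 was preincubated with compounds for 15 min at room temperature. Nitrocefin was then added from an 800 uM solution, and hydrolysis was followed at 480 nm.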
Sm TGR inh – inhibitors of Schistosoma mansoni thioredoxin glutathione reductase; Q962Y6; purified TGR, DTNB reduction, TNB absorbance 405 nm; Potency, µM (highest dose often 114 µM), inactives show at the highest dose activity change, negative = inhibition, most hits filed as inhibitors; 360,000 tested, 3% active; AID 485364; further: nearly all actives have a fitted effect of over 60% in size
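TGR 20 nM + NADPH 100 uM (dispensed conc.), cpd preinc 15 min RT; start with NADPH (500 uM addition) then DTNB (15 mM addition). Kinetic TNB absorbance, 405 nm filter. Four-parameter Hill fit across titration.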
Active calls of the source: *; [ ] = dose if it differs, or a comment. Unless noted, the call rests on the fitted dose curve; in most records, active means well fitted curve in the direction sought with a large enough effect; inconclusive means small, poorly fitted or top-dose-only effect, or another doubt; inactive means no such curve, though single readings can be large; an effect the other way counts as inactive or inconclusive. Unless noted, on the % scale 0 is the no-effect control and ±100 the full control effect; potency means the concentration at half of the fitted maximal effect.

Results for O=C(NCc1ccco1)c1ccc2[nH]c(=O)c(=O)[nH]c2c1 ?
AmpC inh no detg: -21%; AMA1 RON2 block: -11%; FMDV antiviral: inconclusive; AmpC detergent: 0%; Sm TGR inh: -31%

Results for CCOC(=O)c1ccc(S(=O)(=O)N2CCN(Cc3cc4c(cc3O)OCO4)CC2)cc1 ?
AmpC inh no detg: -2%; AMA1 RON2 block: -6%[11.6 µM]; FMDV antiviral: -9%; AmpC detergent: 5%; Sm TGR inh: 0.35µM*

Results for O=C1NC(=O)C(=Cc2coc3ccccc3c2=O)C(=O)N1 ?
AmpC inh no detg: -31%; AMA1 RON2 block: -2%; FMDV antiviral: -4%; AmpC detergent: -2%; Sm TGR inh: 16µM*

How did COc1ccccc1OCC(=O)NCCS(=O)(=O)N1CCN(c2ccccc2OC)CC1 do in these assays?
FMDV antiviral: -12%; AmpC detergent: 16%; Sm TGR inh: 2%

Results for CN(C)c1ccc(N=Nc2ccccc2C(=O)OCC(=O)N(C)c2ccccc2)cc1 ?
AmpC inh no detg: 8%; AMA1 RON2 block: 14µM*; FMDV antiviral: 15%; AmpC detergent: -12%; Sm TGR inh: -1%

How did Cc1sc2ncnc(N(C)Cc3ccco3)c2c1C do in these assays?
AmpC inh no detg: 2%; AMA1 RON2 block: -3%; FMDV antiviral: 22µM*; AmpC detergent: 0%; Sm TGR inh: -2%

What do the screens show for `COC(=O)c1ccc(C2Nc3cccc4cccc(c34)N2)cc1`?
AmpC inh no detg: -58%; AMA1 RON2 block: -22%; FMDV antiviral: -27%; AmpC detergent: -6%; Sm TGR inh: inconclusive

Results for O=C(CCSc1nc(-c2ccco2)cc(C(F)(F)F)n1)N1CCN(c2ccccn2)CC1 ?
AmpC inh no detg: -27%; AMA1 RON2 block: 1%; FMDV antiviral: inconclusive; AmpC detergent: -10%; Sm TGR inh: inconclusive

Results for CCCN1CCN(CCCNC(=O)c2cnn(-c3ccc(F)cc3)c2-n2cccc2)CC1 ?
FMDV antiviral: 25%; AmpC detergent: 10%; Sm TGR inh: 1%

What do the screens show for `CCN(CC)c1cc(C)nc2nc(-c3ccc(C)cc3)nn12`?
FMDV antiviral: 0%; AmpC detergent: -3%; Sm TGR inh: 0%

What do the screens show for `COc1cc(OC)c(/C=N/N2CCN(c3ccccc3OC)CC2)c(OC)c1`?
AmpC inh no detg: 117%; AMA1 RON2 block: -1%; FMDV antiviral: -18%; AmpC detergent: -5%; Sm TGR inh: -20%

Results for Cc1cccc(NS(=O)(=O)c2ccc(-c3ccc(=O)[nH]n3)o2)c1 ?
AmpC inh no detg: -11%; AMA1 RON2 block: -11%; FMDV antiviral: 13%; AmpC detergent: 4%; Sm TGR inh: 40µM*

How did COC(=O)c1cc2oc3ccccc3c2n1CC(=O)Nc1cccc(SC)c1 do in these assays?
FMDV antiviral: 28%; AmpC detergent: 7%; Sm TGR inh: -2%

How did Oc1c(C=Nc2ccccc2Cl)[nH]c2ccccc12 do in these assays?
AmpC inh no detg: -19%; AMA1 RON2 block: 5%; FMDV antiviral: inconclusive; AmpC detergent: 3%; Sm TGR inh: 50µM*

How did O=C(OCc1cc(Cl)ccc1OC(F)F)c1ccc([N+](=O)[O-])o1 do in these assays?
AmpC inh no detg: 2%; AmpC detergent: -3%; Sm TGR inh: 13µM*

How did Clc1ccccc1-c1nnc(SCc2nc(-c3ccccc3)no2)n1-c1ccccc1 do in these assays?
FMDV antiviral: 25µM*; AmpC detergent: 2%; Sm TGR inh: 0%

What do the screens show for `N#Cc1cc(Sc2ccccn2)c([N+](=O)[O-])cc1C#N`?
AmpC inh no detg: -22%; AMA1 RON2 block: -6%; FMDV antiviral: -9%; AmpC detergent: 3%; Sm TGR inh: 35µM*

How did COc1ccc(N=Cc2cc(Cc3ccccc3Cl)cc([N+](=O)[O-])c2O)cc1OC do in these assays?
AmpC inh no detg: -29%; AMA1 RON2 block: 14%; FMDV antiviral: 8%; AmpC detergent: 5%; Sm TGR inh: -10%

What do the screens show for `COc1ccc(/C=C/C(=O)NCC2Cc3cccc(-c4nc(C)cnc4C)c3O2)cc1OC` (stereo not given)?
FMDV antiviral: -14%
